Data: PubChem BioAssay
A number with no mark means an inactive call. The source made the active and inactive calls.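 The calls were made as follows, unless noted: active = mean inhibition over 43.08%, the solvent-only control mean plus 3 SD; inactive = the rest.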

Experiments:
[1] = target: Nuclear receptor coactivator 3 (Homo sapiens) (UniProt Q9Y6Q9); experiment: SRC3 coactivator transcriptional activity inhibitors, confirmation, cell-based, luminescence, quadruplicate (AID 588792); conditions: HEK293 GAL4-SRC3 luciferase reporter, at 3.6 µM, active compounds read high;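 also: 0% = DMSO treated cells and 100% = gossypol at 36 µM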
[2] = test system: transactivating tegument protein VP16 (Human herpesvirus 1), Gal4-VP16 luciferase reporter; experiment: VP16 transactivation inhibitors, counter-screen for SRC3 inhibitor project, cell-based, luminescence, high throughput (AID 588794; in the data active = inhibition above about 30%); conditions: mammalian cells, VP16-driven luciferase reporter luminescence; at 3.6 µM; active compounds read high

Sequence of Nuclear receptor coactivator 3 (Homo sapiens) (Q9Y6Q9 whole entry, looked up, the tested form may be a part): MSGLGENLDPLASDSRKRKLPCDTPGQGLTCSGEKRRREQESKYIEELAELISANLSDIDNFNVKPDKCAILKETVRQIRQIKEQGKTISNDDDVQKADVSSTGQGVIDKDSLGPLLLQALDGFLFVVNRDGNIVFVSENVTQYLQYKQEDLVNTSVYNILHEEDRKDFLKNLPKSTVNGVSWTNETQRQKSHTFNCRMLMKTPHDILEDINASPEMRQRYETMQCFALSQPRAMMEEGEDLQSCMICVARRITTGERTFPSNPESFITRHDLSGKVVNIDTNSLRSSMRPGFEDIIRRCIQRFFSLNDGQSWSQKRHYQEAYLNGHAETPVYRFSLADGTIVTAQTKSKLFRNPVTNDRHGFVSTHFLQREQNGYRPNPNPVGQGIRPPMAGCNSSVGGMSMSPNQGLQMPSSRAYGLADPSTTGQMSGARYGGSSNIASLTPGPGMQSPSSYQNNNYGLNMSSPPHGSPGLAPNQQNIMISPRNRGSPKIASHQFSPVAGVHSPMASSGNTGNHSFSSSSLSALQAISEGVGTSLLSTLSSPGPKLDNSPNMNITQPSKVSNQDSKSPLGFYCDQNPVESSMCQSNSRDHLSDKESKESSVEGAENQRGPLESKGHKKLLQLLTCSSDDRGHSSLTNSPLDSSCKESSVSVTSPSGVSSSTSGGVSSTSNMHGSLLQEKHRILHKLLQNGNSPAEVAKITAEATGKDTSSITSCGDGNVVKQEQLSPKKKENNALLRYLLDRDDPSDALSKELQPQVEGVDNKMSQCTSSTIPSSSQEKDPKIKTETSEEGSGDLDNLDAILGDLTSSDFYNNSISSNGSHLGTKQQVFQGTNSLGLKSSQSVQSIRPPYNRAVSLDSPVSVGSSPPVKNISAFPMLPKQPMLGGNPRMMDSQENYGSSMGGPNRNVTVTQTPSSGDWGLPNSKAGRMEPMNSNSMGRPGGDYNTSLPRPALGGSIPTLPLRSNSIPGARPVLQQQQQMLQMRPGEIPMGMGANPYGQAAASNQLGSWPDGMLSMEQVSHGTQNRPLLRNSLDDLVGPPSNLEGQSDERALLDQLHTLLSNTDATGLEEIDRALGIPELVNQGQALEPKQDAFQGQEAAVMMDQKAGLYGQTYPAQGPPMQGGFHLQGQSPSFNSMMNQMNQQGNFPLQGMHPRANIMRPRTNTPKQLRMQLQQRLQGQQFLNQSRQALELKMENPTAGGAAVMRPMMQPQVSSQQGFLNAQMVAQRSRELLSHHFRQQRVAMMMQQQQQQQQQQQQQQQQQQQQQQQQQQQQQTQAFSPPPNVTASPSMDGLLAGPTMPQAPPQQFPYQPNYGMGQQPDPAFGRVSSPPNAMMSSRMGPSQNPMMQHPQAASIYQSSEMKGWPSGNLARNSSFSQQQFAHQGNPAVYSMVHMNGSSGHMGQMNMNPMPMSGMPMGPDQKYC

SMILES	inhibition [1]	inhibition [2]
O=[N+]([O-])c1ccc(N=Nc2c(Cl)cc(O)cc2Cl)cc1	13.9%	66% (active)
COc1cc(/C=C/c2cc(C(F)(F)F)[nH]c(=O)n2)cc(OC)c1OC	16.9%	40.6% (active)
Cc1cc(Br)cc(/C=N/NC(=O)c2ccc3c(c2)OCO3)c1O	18.9%	26.3%
CCCN1CCN(C2CCCCC2NS(=O)(=O)c2ccccc2)CC1 (centres undefined)	-7.15%	-2.22%
CCOC(=O)N1CCC2(CC1)C(C#N)=C(N)Oc1n[nH]c(CSc3ccc(C)cc3)c12	2.57%	-6.53%
CNCC(C)COc1ccccc1OCc1ccccc1 (centres undefined)	2.54%	10.4%
CCN(CC)CCCNc1nc2ccccc2c2nc(-c3ccncc3)nn12	-2.05%	41.3% (active)
Cc1cccc(OCC(O)Cn2c(=N)n(CCN3CCCCC3)c3ccccc32)c1 (centres undefined)	2.86%	20.6%
O=C(Nc1ccccc1Cc1ccccc1)c1ccccc1NS(=O)(=O)c1ccc(Cl)s1	4.01%	24.9%
Cc1cccc(C)c1-n1c(C)cc(/C=N\NC(=O)CC(=O)NC2CCCCC2)c1C	-17.4%	-15.1%
CC(C)COc1ccc(C(=O)Nc2sc3c(c2C(=O)O)CC(C)(C)OC3)cc1	45.4% (active)	68.5% (active)
COn1c(C)c(C(C)=O)c2c3nonc3ccc21	22.5%	33.5% (active)
